Here are results for 30 sequences from the OligoGym collection.

Among the targets are ZNF653; ZNF630; ZNF599; ZNF592; ZNF609; ZNF708; ZNF77; ZNF718; ZNF829.
Holding throughout (test): pooled miR-30 sensor sort-seq; sequence = guide strand
What all share (conditions): shRNA
Further: reference of the scale not given here.

With ATAAATAGAACTTCTTGCCACA, in the test with ZNF653, the sensor-assay potency score (higher = more potent) was -0.586. Take ATACTTAGTACATTCATAGGGT: the sensor-assay potency score (higher = more potent) with ZNF630 was 0.067. In the test with ZNF599, TTCTCTACAAACATAGGGCTTC yielded a sensor-assay potency score (higher = more potent) of 0.194. With TTGGCGTCGCTCCAGCCGCTGC, the sensor-assay potency score (higher = more potent) with ZNF653 is -1.56. For TTGAACTCCAAAGCTTCCCCGA, in the test with ZNF592, the sensor-assay potency score (higher = more potent) is -0.465. In the test with ZNF630, TTTCACATTGACTATCTCCATA registered a sensor-assay potency score (higher = more potent) of -0.895. TTCTTTCTTGCATAGCTCCTGT: the sensor-assay potency score (higher = more potent) with ZNF630 was 0.0285.

With ACACATACTACAAACATTGGGT, in the test with ZNF630, the sensor-assay potency score (higher = more potent) was -0.0412.

On to TTGCTTATGACTGAGAACTTTT, for which the sensor-assay potency score (higher = more potent) with ZNF630 is -0.853. TAAACATATGTCCACATCCGGG: in the test with ZNF609, the sensor-assay potency score (higher = more potent) was -1.36. On to TAGAATGAGATGTGACTTCAGG, for which the sensor-assay potency score (higher = more potent) with ZNF630 was -0.186.

As for TATGGGTCCTCTTATGTCGGAT, in the test with ZNF599, the sensor-assay potency score (higher = more potent) is -0.578.

The sequence TGAATCTTTAATATAATTCTTT registered a sensor-assay potency score (higher = more potent) in the test with ZNF599 of -0.316. As to TATTGGATCCATCTCTGCCTGT, in the test with ZNF609, the sensor-assay potency score (higher = more potent) was -0.575.

In the test with ZNF599, TTGAGAGTCACACTCATGGAGA showed a sensor-assay potency score (higher = more potent) of -0.714.

TGAAACTGTAGATCTTGTCGGC had a sensor-assay potency score (higher = more potent) in the test with ZNF609 of 0.618. In turn, ATGTCTTATCTTATGTCTCTTT yielded a sensor-assay potency score (higher = more potent) with ZNF708 of -1.05. The sequence TAACATAAATGTAACAATCCAA gave a sensor-assay potency score (higher = more potent) in the test with ZNF77 of -0.347.

As to TTTATCTACAGTGTGAATTTTC, the sensor-assay potency score (higher = more potent) with ZNF718 was -0.972.

In the test with ZNF708, TATCTTATGATTCGTAAGGTTT came in with a sensor-assay potency score (higher = more potent) of -1.04. For ATATCTTATCTTATCTTTGTTT, the sensor-assay potency score (higher = more potent) with ZNF718 was -0.436. TTGACTGAAATGTCTCTTCTTT: the sensor-assay potency score (higher = more potent) with ZNF829 came to 0.505. As for TTTTGTGTTGAGTTAGGCGTGA, the sensor-assay potency score (higher = more potent) with ZNF718 worked out at 0.0879. Same read-out and setting: the figure for ATTTGTAGTATTTTTGTGCAGA is -0.171. Turning to TTCTACATTCTTCACATTCATA, the sensor-assay potency score (higher = more potent) in the test with ZNF829 is -1.09.

TTGAGCAATACTTAAAGGCTTT displayed a sensor-assay potency score (higher = more potent) with ZNF829 of -0.25.

Take TTATGTTTAGCAAAGTCTGAGG: in the test with ZNF718, the sensor-assay potency score (higher = more potent) was -0.614. In the test with ZNF829, TTCTCCAACATCACTTCTTTGT yielded a sensor-assay potency score (higher = more potent) of -0.439. TTAAATTCTCATGTCCACGTTT had a sensor-assay potency score (higher = more potent) in the test with ZNF718 of -0.266. As to TAGACCAGGAATCACTTCCTGT, the sensor-assay potency score (higher = more potent) in the test with ZNF77 is -0.274.
